ULK1 primary: human ULK1 kinase inhibition, primary screen. O75385. AlphaScreen Atg13 phosphorylation by ULK1, luminescence. inhibition, % at 5.96 µM. hit rate 1.9% among 30,000; in the data active = inhibition above about 43%;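 note: 0% = median of compound wells and 100% = no enzyme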
ASK1 primary: human ASK1 kinase inhibition, primary screen | Q99683 | AlphaScreen MKK6 phosphorylation by ASK1, luminescence | inhibition, % at 7.44 µM | hit rate 0.99% among 22,000; in the data active = inhibition above about 35%;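 note: 0% = median of compound wells and 100% = no enzyme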
* hit, by the source's call; / = no result given. In the library only some 2.4% were active in any assay of this set; here they are far more common.

SMILES	ULK1 primary	ASK1 primary
COc1cc(Nc2ncnc3nc(-c4ccc(C(=O)N5CCN(C)CC5)cc4)[nH]c23)cc(OC)c1OC	21.8	-6.9
O=C(Nc1ccc(N2CCOCC2)cc1)c1ccc2nc(Nc3ccc(N4CCOCC4)cc3)sc2c1	1.6	6.0
O=C(NCc1nc2ccccc2[nH]1)C1CCN(c2ccc(Nc3ccncn3)nn2)CC1	-0.1	-0.5
COc1cc(Nc2nc(-c3ccc(C(=O)NC4CC4)cc3)ncc2C)cc(OC)c1OC	35.2	21.1
CNC(=O)c1ccccc1Nc1cc(Nc2ccc(-c3cncnc3)cc2OC)ncc1C(F)(F)F	86.2*	-8.3
Cn1c(Nc2nc(NCCOc3ccccc3)c3ncn(C4CCCCC4)c3n2)nc2ccccc21	52.3*	-0.8
NC(Cc1ccccc1)c1nc2ccc(-c3cncc4ccccc34)cc2[nH]1 (stereo not drawn)	56.8*	3.8
Cc1ncn(-c2ccc(Nc3ncc4cccc(-c5cnn(C(C)C)c5)c4n3)cc2)n1	65.9*	-10.0
O=C(NCc1cccc(C(F)(F)F)c1)c1ccc2nc(N3CCC(N4CCOCC4)CC3)sc2c1	5.3	-1.2
Cc1[nH]cnc1CN1CCc2c(c3ccccc3n2C)C1=O	78.4*	/
Cc1cccc(CC(=O)Nc2cnn(-c3cccc(C(=O)Nc4ccccc4)c3)c2)c1	-24.4	-16.1
Cc1cnc(CNC(=O)c2ccc3cncc(-c4ccccc4)c3n2)cn1	1.7	/
FC(F)(F)c1ccc(Cn2cnc3c(NC4CCN(Cc5ccccc5)CC4)nc(Nc4ccccc4)nc32)cc1	-6.7	2.1
CNC(=O)c1ccccc1Nc1cc(Nc2ccc(C(=O)N(C)C)cn2)ncc1C(F)(F)F	88.9*	-7.8
CNC(=O)c1ccccc1Nc1cc(Nc2ccc(C(=O)N(C)C)cc2C)ncc1C(F)(F)F	78.4*	-26.9
Cc1noc(C)c1-c1nccc(NCc2cccc(C(F)(F)F)c2)n1	-3.0	-24.4
COc1cc(Nc2ncc(C)c(Nc3ccccc3)n2)cc(OC)c1OC	73.1*	14.9
CNC(=O)c1ncccc1Nc1cc(Nc2ccc(C(=O)N(C)C)cn2)ncc1C(F)(F)F	56.3*	7.0
CCC(NC(C)C)C(O)c1ccc(O)c(O)c1 (stereo not drawn)	8.2	/
C1=C(c2nc3ccc(-c4cn[nH]c4)cc3[nH]2)CCOc2ccccc21	-31.5	-22.6
c1cc(-n2cnc(N3CCOCC3)n2)ccc1Nc1ncc2ccc(-c3cn[nH]c3)cc2n1	74.5*	6.9
CC(C)n1c(Nc2cccnc2)nc2c(Nc3ccc(Oc4ccccc4)cc3)ncnc21	-11.0	7.2
NCC(O)c1ccc(O)c(O)c1 (stereo not drawn)	80.3*	/
O=C1c2ccccc2-c2n[nH]c3cccc1c23	76.1*	-43.4
O=C(Nc1ccc2[nH]ncc2c1)C1CCCN(C(=O)C(O)c2ccc(Cl)cc2)C1 (stereo not drawn)	11.9	-4.1
SMILES	ULK1 primary	ASK1 primary
Cn1cc(-c2nc(Nc3ccc(-n4cnc(N5CCC(O)CC5)n4)cc3)ncc2F)cn1	58.3*	-39.8
O=C(NCc1cccnc1)c1cnc(Nc2ccccn2)s1	11.5	-4.1
COc1cc(OC)cc(C(=O)NCc2nc(-c3ccncc3)n[nH]2)c1	6.0	-2.6
O=C(Nc1ccc(N2CCOCC2)cc1)c1csc(Nc2ccncn2)n1	41.9	-13.8
c1ccc(Nc2cc(Nc3ccncn3)ncn2)cc1	46.1*	-12.9
CCNc1cc(C(=O)Nc2ccc(NC(C)=O)cc2)ccn1	5.3	20.1
COc1cc(Nc2nc(Nc3ncccn3)ncc2C)cc(OC)c1OC	28.9	-5.2
Cc1ncn(-c2ccc(Nc3ncc4cccc(-n5cccn5)c4n3)cc2)n1	44.8*	-22.7
O=C(Cc1cn(-c2ccc(Nc3ccncn3)nn2)c2ccccc12)Nc1ccc(N2CCOCC2)cc1	25.4	6.1
CCCNc1nc(Nc2ccc(N3CCOCC3)cc2)ncc1C	8.7	16.4
COc1ccc2c(c1)C[C@H](C(=O)Nc1ccc(-c3cn[nH]c3)cc1OCCN(C)C)CO2	-4.0	-5.7
CC(C)n1cnc2c(NC3CCN(Cc4ccccc4)CC3)nc(Cl)nc21	-10.8	-14.6
CNC(=O)c1cncnc1Nc1cc(NC(=O)Cc2ccc(OC)cc2)ncc1C(F)(F)F	14.7	26.1
FC(F)(F)c1ccc(Cn2cnc3c(NCc4ccccc4)nc(Nc4ccncn4)nc32)cc1	-6.4	-5.3
CC(C)N(CCNC(=O)c1csc(-c2ccc(N3CCOCC3)nc2)n1)C(C)C	11.8	-2.2
COc1cccc(CN(CCO)C(=O)Nc2ccc(-c3cn[nH]c3)cc2OCCO)c1	1.4	4.1
COc1cccc(CN(CCCN(C)C)C(=O)Nc2ccc(-c3cn[nH]c3)cc2OC)c1	-9.7	-8.0
N[C@H]1CCC[C@H](C(=O)Nc2cccc3c(=O)[nH]cnc23)C1	53.1*	8.6
O=C(Nc1ccc(N2CCOCC2)cc1)c1ccc2nc(Nc3ccccn3)sc2c1	51.5*	-31.8
CCNc1nc(Nc2cc(OC)c(OC)c(OC)c2)c2ncn(C(C)C)c2n1	-20.8	8.2
OCCNc1nc(-c2cccs2)nc2c1ncn2-c1ccsc1	-24.8	5.0
Cc1ncn(-c2ccc(N(c3ncc4cccc(-c5cnn(C(C)C)c5)c4n3)C(C)C)cc2)n1	91.5*	-2.8
c1cc(-n2cnc(N3CCOCC3)n2)ccc1Nc1cc2cc(-c3cn[nH]c3)ccc2cn1	87.3*	-6.2

Assay outcomes (PubChem BioAssay)
